Screening results: PubChem, National Center for Advancing Translational Sciences (NCATS)
Shown is part of a subset that was picked to be rich in hits.
GoLoco inh red = blocks human Gai1 binding to RGS12 GoLoco peptide, red readout | P63096 | Gai1:RGS12 GoLoco peptide FP, rhodamine, 10 min | Potency, µM (doses to about 61.6 µM), inactives show top-dose activity, negative = inhibition, usual class: inhibitors | 230,000 compounds, 0.44% hits; active means well fitted inhibition curve with a large enough effect, not every such curve was filed as active; inactive means no such curve, though single readings can be large or run the other way; further: on the % scale 0 is the no-effect control and ±100 the full control effect; nearly all actives have a fitted effect of over 30% in size
TexasRed fluor = alters Texas Red total fluorescence, flagging assay interference. 280,000 compounds, 0.29% hits. TRb/SRC2 Texas Red total fluorescence interference. AID 1479. Potency, µM (series often up to 106 µM), for inactives: top-dose fluorescence change, negative = quenching; active means well fitted curve in either direction with a large enough effect; inconclusive means small, poorly fitted or top-dose-only effect; further: on the % scale 0 is the no-effect control and ±100 the full control effect
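Flags fluorescent or light-absorbing compounds by total fluorescence, S + 2P, at 555 nm excitation and 632 nm emission. Mixture: 20 nM Texas Red SRC2 peptide, 0.6 uM human TRb LBD, 1 uM T3, 5% DMSO; compound exposure 5 h at ambient temperature.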
ERG-DNA inh = ERG Ets/DNA interaction inhibition; Potency, µM (series often up to 76.9 µM), inactives show top-dose FP activity, negative = inhibition, hits mostly inhibitors; 370,000 compounds, 0.028% hits; fluorescence polarization, His-ERG Ets domain / labelled DNA; active means well fitted inhibition curve with a large enough effect in the polarisation, with a control signal flat; inconclusive means small, poorly fitted or top-dose-only effect, or effect the other way, or a change in a side signal; inactive means no such curve, though single readings can be large or run the other way; the % refers to the polarisation;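 further: polarization taken with two DNA probes labelled with fluorescein and Texas red; % of control where 0% means no effect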
Target sequence (P11308 whole entry, looked up, the tested form may be a part): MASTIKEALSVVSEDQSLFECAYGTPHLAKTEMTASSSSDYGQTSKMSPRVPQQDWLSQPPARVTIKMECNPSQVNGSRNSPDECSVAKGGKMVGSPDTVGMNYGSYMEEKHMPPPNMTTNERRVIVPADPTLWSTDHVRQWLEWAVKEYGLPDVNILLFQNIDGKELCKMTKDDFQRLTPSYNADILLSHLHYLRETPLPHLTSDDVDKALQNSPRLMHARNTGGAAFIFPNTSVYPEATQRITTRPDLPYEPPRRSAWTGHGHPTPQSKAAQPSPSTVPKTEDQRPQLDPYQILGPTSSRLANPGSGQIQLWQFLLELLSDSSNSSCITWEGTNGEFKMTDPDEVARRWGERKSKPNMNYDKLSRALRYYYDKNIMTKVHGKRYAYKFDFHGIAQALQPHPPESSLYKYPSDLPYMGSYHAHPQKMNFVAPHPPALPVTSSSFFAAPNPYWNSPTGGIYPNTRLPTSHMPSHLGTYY
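His-tagged ERG Ets domain (1 uM in the protein solution; 300mM KCl, 50mM Tris-HCl, 1mM EDTA, 1mM DTT, pH 7.5) received compound, then a probe mix of 5 nM fluorescein-DNA and 100nM Texas-615-DNA. Fluorescence polarization was read for both dyes.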
TRb SRC2 PPI = inhibitors of human thyroid hormone receptor beta-SRC2 interaction; P10828; TRbeta-SRC2 peptide binding, fluorescence polarization; receptor liganded with 1 µM T3; Potency, µM (titrated, usually from 106 µM), for the others: top-dose activity change, negative = inhibition, usual class: inhibitors; 280,000 compounds, 0.065% hits; AID 1469; active means well fitted inhibition curve with a large enough effect; inconclusive means small, poorly fitted or top-dose-only effect, or effect the other way;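 further: plate controls were bound peptide for no effect and peptide without receptor for full effect; nearly all actives have a fitted effect of over 50% in size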
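Assay buffer: 20 mM Tris-HCl, 100 mM NaCl, 10% glycerol, 1 mM EDTA, 0.01% NP-40, 1 mM DTT, 1 uM T3, 5% DMSO; TRb LBD 0.6 uM, Texas Red SRC2 20 nM; FP after 5 hr.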
Numbers without * were called inactive; ? = inconclusive; / = not tested or not shown; ! = a repeat was not active; [ ] = remark or other dose. Potency means the concentration at half of the fitted maximal effect.

SMILES	GoLoco inh red	TexasRed fluor	ERG-DNA inh	TRb SRC2 PPI
CCOC(=O)c1c(C)oc2nc(C)nc(N3CCN(c4ccc(C)cc4C)CC3)c12	/	447µM*[quencher]	1%	-11%
CCN1/C(=C/c2sc(-c3ccccc3C)c[n+]2C)Sc2ccccc21	10µM*	-1%	5%	-1%
CCN1CCN(C(=O)c2ccc3c(c2)N(Cc2ccccc2)C(=O)c2ccccc2S3(=O)=O)CC1	/	0.013µM*[quencher]	4%	-16%
Cc1ccc(-c2nc(-c3ccncc3)no2)c(Cl)c1	/	/	-10%	/
N#Cc1c(N)sc2c1CCCCCC2	/	-2%	1%	3%
CC(CCO)Nc1nc2c(c(=O)n(C)c(=O)n2C)n1Cc1cccc(Br)c1 (centres undefined)	-10%	-8%	/	0%
N#C/C(=C\c1ccc(OCc2ccc(Cl)cc2Cl)cc1)c1nc2ccccc2[nH]1	/	282µM*[quencher]	-1%	-26%[53 µM]
Cc1ccc(N2C(=O)C3CC(c4ccccc4)=C4C5C=CC(C6C(=O)N(c7ccc(C)cc7C)C(=O)C56)C4C3C2=O)c(C)c1 (centres undefined)	32µM*	1%	-6%	-3%
Cc1ccc(OCC(=O)NCC2(N3CCOCC3)CCCCC2)cc1C	/	13µM*[quencher]	2%	-11%
CC(=O)/C(C[N+]1(C)CCCCC1)=N\O	3.2µM*	0%	3%	-7%
C1CCCNCC1	22µM*	-2%	/	8%
C=Cc1ccc(P(c2ccccc2)c2ccccc2)cc1	/	3%[201 µM]	/	11%[201 µM]
COc1ccc(NC(=O)CC(C)S(=O)(=O)c2ccc3c(c2)NC(=O)CO3)cc1OC (centres undefined)	/	-4%	4%	-2%
CC(C)(N)C(=O)N[C@@H]1C(=O)N2[C@@H]1SC(C)(C)[C@H]2C(=O)O	6%[14.2 µM]	/	/	/
O=C(c1cnc2c(c1)COc1ccc(Cl)cc1-2)c1ccccc1O	4%	7.9µM*![quencher]	-12%	-15%
Cc1ccc2oc3c(c(=O)c2c1)C(c1ccc(O)cc1)N(CCCN(C)C)C3=O (centres undefined)	/	5.6e-05µM*[quencher]	0%	-18%
CSCC[C@H](NC(=O)[C@H](CC(C)C)NC(=O)[C@H](CO)NC(=O)[C@H](CCC(=O)O)NC(=O)[C@H](CC(C)C)NC(=O)[C@H](Cc1ccc(O)cc1)NC(=O)[C@H](CCCCN)NC(=O)[C@H](CCCCN)NC(=O)[C@H](C)NC(=O)[C@H](CO)NC(=O)[C@H](CC(C)C)NC(=O)[C@H](CCC(N)=O)NC(=O)CNC(=O)[C@H](CC(C)C)NC(=O)[C@H](CC(C)C)NC(=O)[C@H](CCCCN)NC(=O)[C@H](CO)NC(=O)[C@H](Cc1ccccc1)NC(=O)[C@H](CC(=O)O)NC(=O)[C@H](CO)NC(=O)[C@@H](NC(=O)[C@H](Cc1ccccc1)NC(=O)[C@@H](NC(=O)CNC(=O)[C@H](CC(=O)O)NC(=O)[C@H](C)NC(=O)[C@@H](N)Cc1cnc[nH]1)C(C)C)[C@@H](C)O)C(N)=O	/	-7%	/	-7%
CCCCOC(=O)CC(CC(=O)OCCCC)(OC(C)=O)C(=O)OCCCC	/	-2%[201 µM]	/	2%[201 µM]
N#CC(C#N)=c1ccc2c(c1)NC1(CCCCC1)N=2	156%	45µM*[fluorescent]	14%	?
OC(COCc1ccccc1)COCc1ccccc1	/	/	-1%	/
O[C@@H](c1cc(-c2ccc(Cl)cc2)nc2ccccc12)C1CCCCN1 (some centres undefined)	1%[14.2 µM]	/	/	/
O=C(O)CCCc1ccc2ccc3ccccc3c2c1	7%[14.2 µM]	/	/	/
COc1ccc(NC(=O)CN(Cc2ccccc2)S(=O)(=O)c2ccc(C)cc2)cc1Cl	/	6.3µM*[quencher]	5%	-11%
CN(C)CC/C=C1\c2ccccc2COc2ccc(CC(=O)O)cc21	-57%	-1%	/	1%
O=C1N(Cc2cccnc2)C[C@@H]2C[C@@H](c3ccc(C(F)(F)F)cc3)N3CCC[C@@]123	-9%	-1%	-5%	-10%
SMILES	GoLoco inh red	TexasRed fluor	ERG-DNA inh	TRb SRC2 PPI
O=C(OCCN1CCOCC1)C(c1ccccc1)c1ccccc1	1%	-4%	/	2%
COc1ccc(CCNC(=O)c2csc3c2CCCCC3)c(OC)c1	/	20µM*[quencher]	-3%	-7%
COc1ccc(NC(=O)Cn2c(=O)c3cc(Cl)ccc3n3nncc23)cc1	/	0.35µM*[quencher]	5%	-23%[53 µM]
CCC(=O)NC1Cc2ccccc2C(c2ccccc2)C1 (centres undefined)	9%	-3%	/	8%
Cc1cc2oc3ccc(NCCCn4ccnc4)cc3c(=O)c2cc1C	/	/	18µM*	/
CN(C)c1ccc(NC(=O)CSCc2nc3c(nnn3Cc3ccc(F)cc3)c(=O)[nH]2)cc1	3.5µM*	-8%	1%	5%
CCOC(=O)COc1ccc([N+](=O)[O-])cc1-c1ccnc2cc(-c3ccc(C)cc3)nn12	/	-16%	7%	2%
CCn1cc2nc(SCC(=O)Nc3ccc(OC)c(Cl)c3)n(Cc3ccc(OC)cc3)c(=O)c2n1	/	3.5µM*[quencher]	-7%	?
Cc1cccc(C)c1NC(=O)CN(C)S(=O)(=O)c1ccc2[nH]c3c(c2c1)CCCC3	/	22µM*[quencher]	-8%	-8%
N#Cc1c(N)sc(=S)c2c1CCCCC2	25µM*	4%	?	-14%
CCc1c(C)nc2c(OC)cccc2c1SCCC(=O)O	-4%	0.79µM*[quencher]	-6%	-24%[53 µM]
CC1(C)CC(N2CCCC2)=CC(=[N+]2CCCCC2)C1	6.3µM*	-3%	5%	3%
COc1cc(O)c2c(c1)oc(=O)c1c3cc(O)c(O)cc3oc21	/	35µM*[quencher]	/	?
CC(=O)N[C@@H](CC(=O)O)C(=O)O	0%[21.6 µM]	-7%[53 µM]	28µM*	-2%[53 µM]
OC(COCC1COc2ccccc2O1)CN1CCN(c2ccccc2)CC1 (centres undefined)	-1%	0%	-1%	0%
CCOC(=O)[C@H](C)Oc1ccc(Oc2nc3ccc(Cl)cc3o2)cc1	/	-1%[201 µM]	/	5%[201 µM]
CCCCc1cc2c(cn1)=C(OC(=O)c1ccco1)C(C)(OC(=O)CC)C(=O)C=2 (centres undefined)	17%[14.2 µM]	-11%[11.2 µM]	/	4%[11.2 µM]
O=C(Nc1ccc2c(c1)Cc1ccccc1-2)[C@@H]1[C@H](C(=O)O)[C@]2(Cl)C(Cl)=C(Cl)[C@@]1(Cl)C2(Cl)Cl	0%[14.2 µM]	/	/	/
CO[Si](OC)(OC)c1ccccc1	/	0%[201 µM]	/	-4%[201 µM]
O=C(O)[C@@H]1[C@@H]2C[C@@H]3[C@@H](OC(=O)[C@@H]31)[C@H]2Br	5%[14.2 µM]	/	/	/
COc1cccc(CNC(=O)C2CCN(c3ncnc4c3nc3n4CCCCC3)CC2)c1	/	20µM*[quencher]	-6%	-10%
C[N+]1=C2CCCCCN2C(O)(c2ccccc2)C1 (centres undefined)	14µM*	-4%	/	-4%
Cc1ccc(NC(=O)CSc2nc3nccnc3c(=O)n2CCc2c[nH]c3ccccc23)cc1	/	25µM*[quencher]	-3%	?
CCc1ccc(C(=O)c2cnc3ccc(F)cc3c2S(=O)(=O)c2ccccc2)cc1	/	25µM*[quencher]	-3%	-10%
CNc1nc(-c2c[nH]c3ccccc23)cs1	201%	?	6%	-7%
COc1ccc(-c2csc(NC(=O)C3CC(=O)N(c4ccc5c(c4)OCCO5)C3)n2)cc1 (centres undefined)	/	-6%	-6%	14%
CCn1c(=O)c(=O)[nH]c2cc(C(=O)NC3CCCc4ccccc43)ccc21 (centres undefined)	205%	40µM*[fluorescent]	3%	11%
O=C1C(=Cc2cccn2-c2ccccc2)C(=O)c2ccccc21	-6%	-2%	6%	-12%
